# PubChem BioAssay (NCATS)
# Inconclusive results are not listed. Entries that show only a call come without a potency. A number with no mark means an inactive call. The source made the active and inactive calls. Calls follow the shape of the dose curve; as a rule, active = well fitted curve in the direction sought with a large enough effect; inconclusive = small, poorly fitted or top-dose-only effect, or another doubt; inactive = no such curve, though single readings can be large; an effect the other way counts as inactive or inconclusive. Peptide text beside a SMILES is read from it. * marks the point of attachment. AMC = Cc1cc(=O)oc2cc(N*)ccc12; Cbz = O=C(OCc1ccccc1)*
# Assays:
# [1] = target: Aldehyde dehydrogenase, mitochondrial (Homo sapiens) (UniProt P05091); test: qHTS for Inhibitors of the Aldehyde Dehydrogenase Family (ALDH2) Primary screen (AID 2061308); also: nearly all actives have a fitted effect of over 55% in size
# [2] = target: Retinaldehyde dehydrogenase 3 (Homo sapiens) (UniProt P47895); test: qHTS for Inhibitors of the Aldehyde Dehydrogenase Family (ALDH1A3) Validation screen (AID 2061312); also: nearly all actives have a fitted effect of over 45% in size
# [3] = target: Retinaldehyde dehydrogenase 3 (Homo sapiens) (UniProt P47895); test: qHTS for Inhibitors of the Aldehyde Dehydrogenase Family (ALDH1A3) Primary screen (AID 2061315)
# [4] = BET inhibitor-based combinations targeting novel dependencies in MECOM-rearranged (r) AML: SET-2 cell line (AID 2202231); settings: SET-2 AML cells viability, CellTiter-Glo luminescence, 48 h; viability: stronger effect = lower value, concentration not given here; also: nearly all actives have a fitted effect of over 35% in size; also: potency is read from the fitted curve at half-maximal effect
# Method in brief: (§1)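 Cells were plated at 500 per well and exposed to an 11-point dose series of each drug for 48 hr. Viability was measured by CellTiter-Glo luminescence, normalized to DMSO and empty-well controls, and summarized as AUC and per-cell-line Z-AUC.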
# [5] = BET inhibitor-based combinations targeting novel dependencies in MECOM-rearranged (r) AML: MV-4-11 cell line (AID 2202233); also: nearly all actives have a fitted effect of over 45% in size; also: potency is read from the fitted curve at half-maximal effect
# Method in brief: (§2)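 Activity is given as area under the curve and as Z-AUC, mean-centred within each cell line. It comes from 11-point dose curves normalized to DMSO and empty wells. CellTiter-Glo luminescence was read after 48 hr drug exposure of 500 cells/well.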
# [6] = BET inhibitor-based combinations targeting novel dependencies in MECOM-rearranged (r) AML: HNT-34 cell line (AID 2202234); also: nearly all actives have a fitted effect of over 35% in size; also: potency is read from the fitted curve at half-maximal effect
# Method in brief: as §2
# [7] = BET inhibitor-based combinations targeting novel dependencies in MECOM-rearranged (r) AML: AML-191 cell line (AID 2202236; also: nearly all actives have a fitted effect of over 35% in size; also: potency is read from the fitted curve at half-maximal effect)
# Method in brief: as §1
# [8] = BET inhibitor-based combinations targeting novel dependencies in MECOM-rearranged (r) AML: AML-194 cell line (AID 2202237; also: nearly all actives have a fitted effect of over 40% in size; also: potency is read from the fitted curve at half-maximal effect)
# Method in brief: as §1
# [9] = BET inhibitor-based combinations targeting novel dependencies in MECOM-rearranged (r) AML: UCSD-AML1 cell line (AID 2202235); also: nearly all actives have a fitted effect of over 40% in size; also: potency is read from the fitted curve at half-maximal effect
# Method in brief: as §2
# [10] = BET inhibitor-based combinations targeting novel dependencies in MECOM-rearranged (r) AML: OCI-AML3 cell line (AID 2202232); settings: Potency: OCI-AML3 viability; also: potency is read from the fitted curve at half-maximal effect; nearly all actives have a fitted effect of over 35% in size
# Method in brief: as §1
compound,measurement,setting,value
O=C(c1ccc(NS(=O)(=O)c2cccc3cccnc23)cc1)N1CCN(CC2CC2)CC1,Potency,[1],inactive
same,Potency,[2],inactive
same,Potency,[3],inactive
same,viability,[4],115%
same,Potency,[5],inactive
same,Potency,[6],inactive
same,Potency,[7],inactive
same,Potency,[8],inactive
CC#C[C@@H](CC(=O)O)c1ccc(OCc2cccc(-c3ccc(C(F)(F)F)cc3)c2)cc1,Potency,[1],inactive
same,Potency,[2],inactive
same,Potency,[3],inactive
same,Potency,[6],inactive
same,Potency,[9],inactive
same,Potency,[7],20.9 µM (active)
OC1(CN2CCC(COc3noc4cccc(O[C@@H]5CCOC5)c34)CC2)CCOCC1,Potency,[1],inactive
same,Potency,[2],inactive
same,Potency,[3],inactive
C=CC(=O)N1CCN(C(=O)c2cc(-c3cc(Cl)ccc3Cl)c(Cl)cc2OC)CC1,Potency,[1],inactive
same,Potency,[2],inactive
same,Potency,[3],inactive
CC1(C)CC(NC(=O)C(=O)Nc2ccc(Cl)cc2)CC(C)(C)N1,Potency,[1],inactive
same,Potency,[2],inactive
same,Potency,[3],inactive
C[C@H](Nc1cc2c(-c3ccc4c(c3)OCO4)noc2cn1)c1ccccc1,Potency,[1],inactive
same,Potency,[2],inactive
same,Potency,[3],inactive
CCC(=O)N1CCOc2c(cc(-c3ccc(OC)c(OC)c3)cc2OC[C@H]2CCCN(C)C2)C1,Potency,[1],inactive
same,Potency,[2],inactive
same,Potency,[3],inactive
CC(C)[C@@H]1C(=O)N(S(C)(=O)=O)[C@@H]2CCN(C(=O)/C=C/CN3CCCCC3)[C@H]21,Potency,[1],inactive
same,Potency,[2],inactive
same,Potency,[3],inactive
CC1(C)CC=C(C#Cc2ccccc2)c2cc(/C=C/c3ccc(C(=O)O)cc3)ccc21,Potency,[1],inactive
same,Potency,[2],inactive
same,Potency,[3],inactive
CC(C)c1cc(C(=O)N2Cc3ccc(CN4CCN(C)CC4)cc3C2)c(O)cc1O,Potency,[1],inactive
same,Potency,[2],inactive
same,Potency,[3],inactive
same,Potency,[4],0.263 µM (active)
same,Potency,[5],0.0742 µM (active)
same,Potency,[9],0.263 µM (active)
CCNC(=O)[C@@H]1CCCN1C(=O)[C@H](CCCN=C(N)N)NC(=O)[C@H](CC(C)C)NC(=O)[C@@H](CC(C)C)NC(=O)[C@H](Cc1ccc(O)cc1)NC(=O)[C@H](CO)NC(=O)[C@H](Cc1c[nH]c2ccccc12)NC(=O)[C@H](Cc1cnc[nH]1)NC(=O)[C@@H]1CCC(=O)N1,Potency,[1],inactive
same,Potency,[3],inactive
CCNCc1nc2c(N)nc3ccccc3c2n1CC(C)(C)O,Potency,[1],inactive
same,Potency,[2],inactive
same,Potency,[3],inactive
same,viability,[4],94.4%
same,Potency,[5],20.9 µM (active)
same,Potency,[9],inactive
same,Potency,[8],inactive
Cc1cc(NC(=O)NCCN2CCC(O)(Cc3ccccc3)CC2)c2ccccc2n1,Potency,[1],inactive
same,Potency,[2],inactive
same,Potency,[3],inactive
Nc1nc(F)nc2c1ncn2[C@@H]1O[C@H](CO)[C@@H](O)[C@@H]1O,Potency,[1],inactive
same,Potency,[2],inactive
same,Potency,[3],inactive
same,Potency,[4],14.8 µM (active)
same,Potency,[10],10.5 µM (active)
same,Potency,[5],9.34 µM (active)
same,Potency,[6],14.8 µM (active)
same,Potency,[9],1.05 µM (active)
same,Potency,[7],2.95 µM (active)
same,Potency,[8],3.72 µM (active)
Oc1ccccc1-c1cc(-c2ccccc2F)[nH]n1,Potency,[1],inactive
same,Potency,[2],inactive
same,Potency,[3],inactive
COc1ccc(CCc2nc3cc(-c4c(C)noc4C)ccc3n2C[C@H](C)N2CCOCC2)cc1Cl,Potency,[1],inactive
same,Potency,[2],inactive
same,Potency,[3],inactive
C[C@H]1Oc2cc(cnc2N)-c2c(nn(C)c2C#N)CN(C)C(=O)c2ccc(F)cc21,Potency,[1],inactive
same,Potency,[2],inactive
same,Potency,[3],inactive
same,viability,[4],98.3%
same,Potency,[5],18.6 µM (active)
same,Potency,[7],1.32 µM (active)
O=C1COc2nccc(-c3ccccc3F)c2CN1Cc1cc(C(F)(F)F)cc(C(F)(F)F)c1,Potency,[1],inactive
same,Potency,[2],inactive
same,Potency,[3],inactive
NC1=NC2(c3cc(NC(=O)c4ccc(F)cn4)ccc3F)COCC2CS1 (stereo not given),Potency,[1],inactive
same,Potency,[2],inactive
same,Potency,[3],inactive
Cc1cc(=O)oc2cc(NC(=O)[C@H](CCC(=O)O)NC(=O)[C@H](CC(C)C)NC(=O)[C@H](CC(C)C)NC(=O)OCc3ccccc3)ccc12 (Cbz-Leu-Leu-Glu-{AMC}),Potency,[1],inactive
same,Potency,[3],inactive
C=C1CCC2C(C)(C)C(O)CCC2(C)C1CCC(C)CCOC(C)=O (stereo not given),Potency,[1],inactive
same,Potency,[3],inactive
COc1ccccc1N1CCN(CC(C(=O)NC(C)(C)C)c2ccccc2)CC1 (stereo not given),Potency,[1],inactive
same,Potency,[2],inactive
same,Potency,[3],inactive
COc1cc2c(cc1OC)-c1[nH]nc(Nc3cccc(F)c3)c1C2,Potency,[1],inactive
same,Potency,[2],inactive
same,Potency,[3],inactive
O=c1[nH]cnc2c1ncn2[C@@H]1O[C@H](CO)[C@@H](O)[C@H]1O,Potency,[1],inactive
same,Potency,[2],inactive
same,Potency,[3],inactive
C[C@@]1(C(=O)Nc2ccc(F)nc2)CCCN1c1nc(Nc2cc(C3CC3)[nH]n2)c2cccn2n1,Potency,[1],inactive
same,Potency,[2],inactive
same,Potency,[3],inactive
same,Potency,[10],0.0742 µM (active)
same,Potency,[5],2.95 µM (active)
same,Potency,[8],1.48 µM (active)
